Holding throughout (assay type): functional
In experiment [1] the test system is Plasmodium falciparum. The experiment in a line: GSK_TCMDC: Inhibition of Plasmodium falciparum 3D7 in whole red blood cells, using parasite LDH activity as an index of growth. Test compounds present at 2uM.
Experiment [2] deals with Plasmodium falciparum. As to the kind of experiment: GSK_TCMDC: Inhibition of Plasmodium falciparum Dd2 in whole red blood cells, using parasite LDH activity as an index of growth. Test compounds present at 2uM.
A further experiment deals with HepG2. As to the kind of experiment: GSK_TCMDC: Percent inhibition of human HepG2 cell line. Test compounds present at 10uM.

Regarding `COc1ccc(NC(=O)c2ccc(C=Cc3ccc(C(F)(F)F)cc3)cc2)cc1N1CCN(C)CC1`, the Inhibition – broadly, the change of the read-out against control, counted positive when it falls – in the experiment with Plasmodium falciparum [1] was determined as 99%; in the experiment on Plasmodium falciparum [2], 47%; in the experiment with HepG2 it was 46%.
For the compound `FC(F)(F)c1ccc(-c2ccc(CNC3CCN(CCN4CCOCC4)CC3)cc2)cc1`, the Inhibition came to 100% in the experiment with Plasmodium falciparum [1], 74% in the experiment with Plasmodium falciparum [2] and 44% with HepG2.
With `COc1ccc2ncc(C#N)c(CCN3CCC(NCc4ccc5c(n4)NC(=O)CS5)CC3)c2n1.Cl`, the Inhibition in the experiment with Plasmodium falciparum [1] is on record as 89%; with Plasmodium falciparum [2] it was 17%; in the experiment with HepG2, 9%.
Taken in the same sequence, the figures for `Cc1ccc(NC(=O)c2ccc(Cl)c(Cl)c2)cc1-c1ccc(C(=O)Nc2ccncc2)cc1` were 99%, 79% and 39%.
For `CCOC(=O)c1nc(-c2ccc(-c3ccccc3)cc2)[nH]c1N.Cl`, the Inhibition stood at 98% in the experiment on Plasmodium falciparum [1], 2% with Plasmodium falciparum [2] and 0% in the experiment on HepG2.
As for `CS(=O)(=O)c1ccc(CNCc2ccc(-c3ccc(-c4nc5cc(C(F)(F)F)ccc5[nH]4)cc3)cc2)cc1.O=C(O)C(F)(F)F`, the Inhibition in the experiment with Plasmodium falciparum [1] turned out to be 100%; in the experiment with Plasmodium falciparum [2] it was 82%; in the experiment on HepG2, 26%.
As for `CCn1c(=O)c(C(=O)Nc2cc(Cl)c(OC)cc2OC)nc2ccccc21`, the values for the Inhibition in the experiment with Plasmodium falciparum [1], in the experiment on Plasmodium falciparum [2] and in the experiment with HepG2 were 86%, 84% and 19%, respectively.
On to `O=C(NCCCN1CCOCC1)c1cccc(Nc2nccc(Nc3ccc(Oc4ccccc4)cc3)n2)c1`, for which the Inhibition with Plasmodium falciparum [1] is listed as 98%; with Plasmodium falciparum [2], 22%; with HepG2, 34%.
For `COc1ccc(Cn2c(Nc3cccc(C(F)(F)F)c3)nc3ccc(C(=O)NCCN4CCCC4)cc32)cc1Cl` the same measures were 100%, 6% and 14%.
For `CSC1=NC(C)(C)CC2(CC(c3cccc(C)c3)c3cc(Cl)c(O)cc3O2)N1` (stereo not given) the same measures were 100%, 73% and 0%.
For `CC(C)(C)c1ccc(CN2CCC(NC(=O)c3ccc(-c4cccc(Cl)c4)s3)CC2)cc1.O=C(O)C(F)(F)F` the same measures were 99%, 47% and 36%.
With `Cc1ccc2nc(C)n(C3CCN(C(=O)Cc4ccccc4C)CC3)c2c1`, the Inhibition in the experiment with Plasmodium falciparum [1] is given as 100%; in the experiment on Plasmodium falciparum [2], 100%; in the experiment with HepG2, 2%.
For the compound `CO/C(=C\C=C\c1cc2cc(Cl)c(Cl)cc2[nH]1)C(=O)NCCCN1CC(C)N(C)CC1C` (stereo not given), the Inhibition in the experiment on Plasmodium falciparum [1] is listed as 92%; in the experiment with Plasmodium falciparum [2], 73%; with HepG2, 38%.
Taken in the same sequence, the figures for `Clc1ccc(Cn2nc(Br)nc2Br)c(Cl)c1` were 96%, 96% and 4%.
Consider `N#Cc1ccc2c(c1)CCN(CCCn1c(-c3ccc4ccccc4c3)nc3ccncc31)CC2`, for which the Inhibition in the experiment with Plasmodium falciparum [1] was 100%; in the experiment on Plasmodium falciparum [2] it was 97%; in the experiment on HepG2 it was 38%.
Taken in the same sequence, the figures for `O=C(O)C(F)(F)F.O=S(=O)(NCCN1CCCC1)c1cccc(-c2ccc(CNCc3ccccc3)cc2)c1` were 95%, 41% and 54%.
On to `O=C(NCCN1CCCC1)c1cccc(-c2ccc(-c3nc4cc(C(F)(F)F)ccc4[nH]3)cc2)c1`, for which the figures for the Inhibition in the experiment with Plasmodium falciparum [1], with Plasmodium falciparum [2] and in the experiment on HepG2 were 100%, 99% and 34%, respectively.
Turning to `COc1cc(CCNc2nc(NCc3cccc4ccccc34)nc(N3CCC(N)CC3)n2)ccc1O.O=C(O)C(F)(F)F`, the results for the Inhibition with Plasmodium falciparum [1], in the experiment with Plasmodium falciparum [2] and with HepG2 were 100%, 59% and 16%, respectively.
For `CCc1c(CCNCCCCCNCCc2ccc(OC)c(OC)c2CC)ccc(OC)c1OC.Cl` the same measures were 100%, 1% and 59%.
For `O=C(Nc1ccc2c(c1)CCC2)c1cccc(N2CCN(c3ccncc3)CC2)c1.O=C(O)C(F)(F)F`, the values for the Inhibition in the experiment with Plasmodium falciparum [1], in the experiment with Plasmodium falciparum [2] and in the experiment on HepG2 were 92%, 22% and 35%, respectively.
For `COc1ccc(-c2ccccc2CNc2nc(NCCc3ccc(O)cc3)nc(N3CCNCC3)n2)cc1.O=C(O)C(F)(F)F`, the Inhibition in the experiment on Plasmodium falciparum [1] is 86%; in the experiment on Plasmodium falciparum [2], 3%; with HepG2 it was 48%.
Taken in the same sequence, the figures for `Cc1cccc2nc(-c3ccc(-c4cccc(CN5CCCCC5)c4)s3)[nH]c12.O=C(O)C(F)(F)F` were 100%, 92% and 11%.
As for `O=C(/C=C/c1ccccc1Cl)Nc1ccc(Br)c(OCCN2CCN(CCN3CCCC3)CC2)c1.O=C(O)C(=O)O`, the results for the Inhibition in the experiment with Plasmodium falciparum [1], in the experiment on Plasmodium falciparum [2] and in the experiment with HepG2 were 99%, 89% and 26%, respectively.
In the case of `CN(Cc1cccc(O)c1)C1CCN(c2cc(NC(=O)c3cccc(F)c3)ccn2)CC1.O=C(O)C(F)(F)F`, the figures for the Inhibition with Plasmodium falciparum [1], with Plasmodium falciparum [2] and in the experiment on HepG2 were 98%, 37% and 0%, respectively.
For `Cc1cccc(C)c1CNc1ccnc2cc(C#N)ccc12.Cl` the same measures were 100%, 99% and 20%.
`COc1ccc(-c2onc(C(F)(F)F)c2-c2cc3ccccc3o2)c(O)c1`: the Inhibition is reported as 93% in the experiment with Plasmodium falciparum [1], 15% in the experiment with Plasmodium falciparum [2] and 6% in the experiment with HepG2.
On to `COc1ccc(CNC(=O)Nc2cc3cc(-c4ccc(CN(C)C)cc4)ccc3n3c(C)nnc23)cc1`, for which the results for the Inhibition in the experiment with Plasmodium falciparum [1], with Plasmodium falciparum [2] and with HepG2 were 93%, 80% and 99%, respectively.
`O=C(CNC(=O)c1ccc(O)cc1)Nc1ccc(-c2cccc(-c3nc4cc(C(F)(F)F)ccc4[nH]3)c2)cc1`: the Inhibition in the experiment with Plasmodium falciparum [1] amounted to 92%; in the experiment with Plasmodium falciparum [2] it was 47%; in the experiment with HepG2, 26%.
For `CCOC(=O)c1cn(CC)c2cc(OCc3ccccc3)ccc2c1=O` the same measures were 97%, 96% and 2%.
Taken in the same sequence, the figures for `O=C(/C=C/c1ccc(Cl)c(Cl)c1)NCCCCCN1CCC(NC(=O)NC2CCCCCC2)CC1` were 99%, 41% and 15%.
For `NC1CCCN(Cc2ccc(-c3cccc(-c4nc5ccccc5[nH]4)c3)cc2)C1.O=C(O)C(F)(F)F` (stereo not given) the same measures were 95%, 26% and 26%.
On to `Cc1sc(CNCCCNc2cc(=O)c3ccccc3[nH]2)c(C(F)(F)F)c1C.Cl`, for which the Inhibition came to 99% in the experiment with Plasmodium falciparum [1], 70% with Plasmodium falciparum [2] and 0% in the experiment on HepG2.
For the compound `O=C(Cn1c(CCc2cccc(F)c2F)nc(=O)c2ccccc21)N(Cc1ccc(-c2ccc(C(F)(F)F)cc2)cc1)C1CCN(C2CCSCC2)CC1.O=C(O)C(O)C(O)C(=O)O`, the figures for the Inhibition with Plasmodium falciparum [1], in the experiment with Plasmodium falciparum [2] and in the experiment on HepG2 were 99%, 93% and 97%, respectively.
With `CCNc1cc(C(=O)N[C@@H](Cc2ccccc2)[C@H](O)CNC2(Cc3cccc(Cl)c3)CCC2)cc(N2CCCCS2(=O)=O)c1.Cl`, the Inhibition was determined as 95% with Plasmodium falciparum [1], 83% in the experiment on Plasmodium falciparum [2] and 22% in the experiment on HepG2.
`O=C(NC1CC1)c1cnc(N2CCCC(c3ccccc3)C2)c(Cl)c1.O=C(O)C(F)(F)F` (stereo not given): the Inhibition is on record as 95% with Plasmodium falciparum [1], 94% in the experiment with Plasmodium falciparum [2] and 6% in the experiment on HepG2.
For the compound `CN(c1ccc2c(c1)nc(NC(=O)C1(c3cc(F)ccc3F)CC1)n2C)c1ccnc(Nc2cccc(CS(C)(=O)=O)c2)n1.O=C(O)C(F)(F)F`, the Inhibition in the experiment on Plasmodium falciparum [1] stood at 89%; in the experiment on Plasmodium falciparum [2], 46%; in the experiment with HepG2, 42%.
Turning to `COc1cc(C(=O)N2N=C(c3c(-c4ccccc4)c4cc(Br)ccc4[nH]c3=O)CC2c2cccc([N+](=O)[O-])c2)cc(OC)c1OC` (stereo not given), the Inhibition was 93% in the experiment with Plasmodium falciparum [1], 95% in the experiment on Plasmodium falciparum [2] and 1% in the experiment with HepG2.
With `CN1CCN(Cc2cccc(-c3ccc4c(Nc5ccc(Oc6cccnc6)cc5)ccnc4c3)c2)CC1`, the Inhibition in the experiment with Plasmodium falciparum [1] is listed as 100%; in the experiment on Plasmodium falciparum [2], 100%; with HepG2, 15%.
In the case of `COc1ccc2nc(C)cc(Nc3ccc(Oc4ccc5ccccc5c4)c(Cl)c3)c2c1`, the Inhibition worked out at 100% in the experiment on Plasmodium falciparum [1], 99% in the experiment with Plasmodium falciparum [2] and 40% in the experiment with HepG2.
As for `Cc1cccc2nc(-c3ccc(-c4cccc(CN5CCN(c6ccc(C#N)cn6)CC5)c4)s3)[nH]c12.O=C(O)C(F)(F)F`, the Inhibition with Plasmodium falciparum [1] is 85%; with Plasmodium falciparum [2], 8%; in the experiment with HepG2, 37%.
In the case of `CC(C)C[C@H](NC(=O)c1ccc(OCCN2CCOCC2)cc1)C(=O)N[C@H](/C=N/N1CCNC1=O)CCc1ccccc1`, the Inhibition in the experiment with Plasmodium falciparum [1] was found to be 89%; in the experiment on Plasmodium falciparum [2], 94%; in the experiment on HepG2, 1%.
For `Cc1cc(N[C@@H](Cc2ccccc2)C(=O)NCc2cccc(F)c2)nc(NCCc2cccnc2)n1.O=C(O)C(F)(F)F` the same measures were 92%, 40% and 18%.
Taken in the same sequence, the figures for `Nc1cc(-c2ccc3c(N)nccc3c2)ccc1Cl` were 91%, 4% and 1%.
For `Cc1cccc(CNc2nc(C)cc(NCCC(=O)NCc3cccc(F)c3)n2)c1.O=C(O)C(F)(F)F` the same measures were 84%, 13% and 23%.
Take `CC1CN(c2ccc(NC(=O)c3ccsc3)cc2C(=O)N2CCN(Cc3ccc(C(C)(C)C)cc3)CC2)CC(C)O1` (stereo not given): the Inhibition in the experiment on Plasmodium falciparum [1] is given as 90%; in the experiment on Plasmodium falciparum [2], 80%; with HepG2 it was 12%.
As to `Br.CC1(C)NC(N)=NC(=N)N1OCCCc1cc(Cl)c(Cl)cc1Cl`, the Inhibition with Plasmodium falciparum [1] is on record as 95%; in the experiment with Plasmodium falciparum [2], 96%; with HepG2, 55%.
For `CCN(CC)c1ccc(-c2nc3cc(Cl)cnc3[nH]2)cc1` the same measures were 85%, 85% and 16%.
For `CCOc1cc(C)ccc1C1CCN(CCCCNC(=O)c2nc(-c3ccc(C(F)(F)F)cc3)[nH]c2C)CC1.Cl` the same measures were 100%, 98% and 30%.
For `Cn1nc(-c2ccccc2F)c2cc(C(=O)NC3CCN(Cc4ccccc4)CC3)sc21` the same measures were 97%, 34% and 5%.
With `Cc1cc(OCC2CCCN(c3ncc(C(=O)NC4CC4)cc3Cl)C2)ccc1F` (stereo not given), the Inhibition with Plasmodium falciparum [1] came out at 88%; in the experiment on Plasmodium falciparum [2] it was 68%; in the experiment with HepG2, 3%.
For `Cc1csc2nc(-c3ccccn3)nc(Nc3ccc4ncsc4c3)c12.Cl` the same measures were 85%, 91% and 0%.
Taken in the same sequence, the figures for `Br.CCN(CC)CCn1c(=N)n(CC(=O)c2ccc(-c3ccccc3)cc2)c2ccccc21` were 83%, 38% and 32%.
In the case of `Cl.O=S(=O)(c1cccc(F)c1)c1ccc(Nc2ncnc3cc(Br)sc23)cc1Cl`, the Inhibition with Plasmodium falciparum [1] is recorded as 86%; with Plasmodium falciparum [2], 11%; in the experiment on HepG2 it was 20%.
As to `CCOc1ccc(Nc2nc(N)c3ccccc3n2)cc1.Cl`, the Inhibition in the experiment on Plasmodium falciparum [1] was found to be 90%; in the experiment with Plasmodium falciparum [2], 6%; in the experiment on HepG2, 28%.
Taken in the same sequence, the figures for `Oc1ccc(Br)cc1-c1nc2ccc(Cl)cc2nc1-c1cc(Br)ccc1O` were 100%, 64% and 0%.
Take `NS(=O)(=O)c1cncc(-c2ccc3nccc(-c4cn[nH]c4)c3n2)c1`: the Inhibition in the experiment on Plasmodium falciparum [1] turned out to be 99%; in the experiment with Plasmodium falciparum [2] it was 100%; with HepG2 it was 33%.
For `CN(C)CCNCc1cccc(-c2ccc3c(Nc4cc(O)c(Cl)cc4F)ccnc3c2)c1` the same measures were 99%, 59% and 6%.
For `COc1ccc(C(=O)N[C@@H](CC(C)C)C(=O)N[C@H](/C=N/NC(=O)c2ccccc2)CCc2ccccc2)cc1OCCN1CCOCC1`, the Inhibition with Plasmodium falciparum [1] is reported as 96%; in the experiment with Plasmodium falciparum [2], 86%; in the experiment on HepG2, 2%.
For `CN(C)CCOc1cc(NC(=O)c2ccc(-c3ccc(Cl)cc3Cl)cc2)ccc1-c1ccccc1` the same measures were 98%, 26% and 45%.
For `N#CC(CC(=O)c1ccc(Cl)cc1)c1cccc(F)c1` (stereo not given) the same measures were 97%, 4% and 5%.

The values are drawn from ChEMBL document CHEMBL1157539, “Thousands of chemical starting points for antimalarial lead identification” (Nature, 2010).
